# Results reported in PubChem BioAssay.
# “And” between values parts separate entries of the source, which are not always exact repeats. Equal entries are not always repeated. The source made the active and inactive calls.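 The calls were made as follows, unless noted: active = z-score of at least 1.8 in each of two replicates, scored against plate mean and spread of sample wells; inactive = the rest.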
# How the values were obtained:
# [1] = biological target: Mitogen-activated protein kinase 7 (Homo sapiens) (UniProt Q13164); assay: Gal4-ERK5 driven luciferase induction – cell-based, HTS, primary screen (AID 1508626;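 active = luciferase signal above three times the same-plate solvent-only control wells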;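 also: luciferase driven by Gal4-ERK5 fusion binding five Gal4 sites before minimal TATA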); details: HeLa Gal4-ERK5 transactivation, 18 h, at 5 µM, stronger effect = higher value
# [2] = galactose survival enhancers in mitochondrial complex I cybrids – cell-based, galactose medium, ATP luminescence, primary screen (AID 1645843); details: complex I mutant cybrid cells, 72 h, stronger effect = higher value;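 also: positive z means more ATP and so rescue of galactose-driven cybrid death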
# [3] = growth inhibition, single agent or in combination, cell-based, chromothripsis tumors, cisplatin or BGB combos (AID 1671449; in the data active = inhibition above about 80%;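 also: cells exposed for 96 hours; 0% = vehicle DMSO and 100% = killing by high DMSO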); details: LFS_MB_P medulloblastoma cells
# [4] = growth inhibition, single agent and combos, cell-based, chromothripsis tumors, cisplatin or BGB combos (AID 1671450; in the data active = inhibition above about 80%;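 also: cells exposed to compound for four days; 0% = vehicle DMSO and 100% = cell killing by high DMSO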); details: HDN33 neuroblastoma cells, stronger effect = higher value
# [5] = growth inhibition, single agents and combos, ICB984, cell-based, cisplatin or BGB combos, synergistic combos for chromothripsis tumors (AID 1671451; call rule not given here;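 also: cells exposed for 96 hours before readout; 0% = vehicle DMSO and 100% = killing by high DMSO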); details: ICB984 medulloblastoma cells, drug combinations, stronger effect = higher value
# [6] = growth inhibition, single agents and combos, LFS_MB_1R, cell-based, cisplatin or BGB combos, synergistic combos for chromothripsis tumors (AID 1671452; in the data active = inhibition above about 80%;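 also: cells exposed for 96 hours before readout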); details: LFS_MB_1R medulloblastoma cells, stronger effect = higher value
# [7] = growth inhibition, single agents and combos, HTB85, cell-based, BGB or cisplatin IC20 combos, synergistic combos for chromothripsis tumors (AID 1671453; in the data active = inhibition above about 80%;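 also: cells exposed for 96 hours before readout; 0% = vehicle DMSO and 100% = high DMSO killing control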); details: HTB85 osteosarcoma cells, drug combinations, stronger effect = higher value
# [8] = growth inhibition, single agents and combos, CRL2098, cell-based, BGB or cisplatin IC20 combos, synergistic combos for chromothripsis tumors (AID 1671454; in the data active = inhibition above about 80%;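 also: cells exposed for 96 h before readout; 0% = vehicle DMSO and 100% = killing by high DMSO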); details: CRL2098 osteosarcoma cells, drug combinations, stronger effect = higher value
# [9] = growth inhibition, single agents and combos, HD-MB03, cell-based, BGB or cisplatin IC20 combos, synergistic combos for chromothripsis tumors (AID 1671455; in the data active = inhibition above about 83%;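 also: 0% = vehicle DMSO and 100% = high DMSO as cytotoxic control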); details: HD-MB03 medulloblastoma cells, stronger effect = higher value
# [10] = growth inhibition, single agents and combos, UWB1.289, cell-based, BGB or cisplatin combos, synergistic combos for chromothripsis tumors (AID 1671456; in the data active = inhibition above about 80%;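 also: cells exposed to compound for four days; 0% = vehicle DMSO and 100% = killing by high DMSO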); details: UWB1.289 ovarian carcinoma cells, stronger effect = higher value
# [11] = growth inhibition, single agents and combos, LFS_MB_2R, cell-based, cisplatin combos, synergistic combos for chromothripsis tumors (AID 1671457; in the data active = inhibition above about 80%;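 also: cells exposed to compound for four days before readout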); details: LFS_MB_2R medulloblastoma cells, stronger effect = higher value
# [12] = growth inhibition, MDA-MB-436, cell-based, BGB or cisplatin combos, synergistic combos for chromothripsis tumors (AID 1671458; call rule not given here;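 also: cells exposed for 96 hours; 0% = vehicle DMSO and 100% = killing by high DMSO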); details: MDA-MB-436 breast carcinoma growth inhibition, drug combinations, stronger effect = higher value
# [13] = UWB1.289_BRCA1 ovarian cancer growth, cell-based, BGB or cisplatin combinations (AID 1671459; in the data active = inhibition above about 80%); details: UWB1.289 BRCA1 ovarian carcinoma, drug combinations, stronger effect = higher value
# [14] = drug combination toxicity in non-malignant astrocytes – cell-based, BGB or cisplatin IC20 combos, cytotoxicity control for chromothriptic childhood tumor combination screen (AID 1671460; in the data active = inhibition above about 80%;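 also: cells exposed to compounds for 96 hours before viability readout; 0% = vehicle and 100% = killing control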); details: Human astrocytes, viability inhibition, drug combinations, at 0.5 µM, stronger effect = higher value
# [15] = BT084 cell growth, single and combined drugs, ICGC_MB145, cisplatin and BGB IC40 combos (AID 1671461; in the data active = inhibition above about 80%;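 also: cells exposed to drugs for 96 hours; 0% = vehicle DMSO and 100% = high DMSO full killing control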); details: BT084 medulloblastoma cells, drug combinations, stronger effect = higher value
# [16] = RCMB18 cell growth, single agent and combined, cisplatin and BGB IC40 combos (AID 1671462; in the data active = inhibition above about 80%;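 also: cells exposed to compound for four days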); details: RCMB18 medulloblastoma cells, stronger effect = higher value
# [17] = CRL1545 cell growth, single agent and combined, cisplatin and BGB IC20 combos (AID 1671464; in the data active = inhibition above about 80%;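 also: cells exposed to compound for 96 hours before readout; 0% = vehicle DMSO and 100% = high DMSO killing control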); details: CRL1545 osteosarcoma cells, stronger effect = higher value
# [18] = measured here: combination with BGB IC40, at 0.05 µM
# [19] = measured here: with BGB IC20 combination, at 0.5 µM
# [20] = measured here: with cisplatin IC20 combination, at 0.5 µM
# [21] = measured here: combination with cisplatin, at 0.5 µM
# [22] = measured here: combination with cisplatin, at 5 µM
# Chain of Mitogen-activated protein kinase 7 (Homo sapiens) (Q13164 whole entry, looked up, the tested form may be a part): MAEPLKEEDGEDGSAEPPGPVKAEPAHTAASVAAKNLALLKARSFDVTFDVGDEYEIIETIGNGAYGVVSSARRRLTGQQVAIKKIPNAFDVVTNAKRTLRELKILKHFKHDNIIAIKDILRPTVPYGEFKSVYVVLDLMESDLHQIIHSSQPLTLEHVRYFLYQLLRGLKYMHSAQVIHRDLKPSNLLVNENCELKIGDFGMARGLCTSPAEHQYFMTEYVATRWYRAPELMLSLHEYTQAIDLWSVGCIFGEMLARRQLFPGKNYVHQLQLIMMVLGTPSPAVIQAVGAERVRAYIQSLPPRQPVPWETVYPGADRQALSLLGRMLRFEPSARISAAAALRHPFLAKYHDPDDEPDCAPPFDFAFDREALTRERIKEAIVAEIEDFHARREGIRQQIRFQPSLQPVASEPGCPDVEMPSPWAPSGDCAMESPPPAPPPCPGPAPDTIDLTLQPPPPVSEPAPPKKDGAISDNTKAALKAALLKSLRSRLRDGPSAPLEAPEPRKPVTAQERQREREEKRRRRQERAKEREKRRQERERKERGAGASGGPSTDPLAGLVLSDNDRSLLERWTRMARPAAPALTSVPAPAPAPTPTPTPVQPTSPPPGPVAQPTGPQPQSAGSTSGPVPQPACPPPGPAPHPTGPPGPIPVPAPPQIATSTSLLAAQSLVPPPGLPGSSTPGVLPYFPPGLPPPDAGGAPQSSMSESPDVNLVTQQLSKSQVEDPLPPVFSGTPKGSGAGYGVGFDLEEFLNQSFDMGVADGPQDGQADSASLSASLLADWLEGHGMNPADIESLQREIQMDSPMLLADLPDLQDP
structure (smiles),measurement,setting,value
CNC1(C)C2CCC(C2)C1(C)C (centres undefined),luciferase signal,[1],108 AU (inactive)
same,z-score,[2],0.26 (inactive) and 0.15 (inactive)
CC(=O)Nc1ccc(OCC(O)CNC(C)C)cc1 (centres undefined),luciferase signal,[1],24 AU (inactive)
same,z-score,[2],0.68 (inactive)
CCCCCCCC/C=C\CCCCCCCC(=O)NCc1ccc(O)c(OC)c1,z-score,[2],-1.29 (inactive) and -1.24 (inactive)
COc1cc(/C=C/C(=O)CC(=O)/C=C/c2ccc(O)c(OC)c2)ccc1O,luciferase signal,[1],44 AU (inactive)
CC(=O)[C@]1(O)Cc2c(O)c3c(c(O)c2[C@@H](O[C@H]2C[C@H](N)[C@H](O)[C@H](C)O2)C1)C(=O)c1ccccc1C3=O,z-score,[2],-1.04 (inactive) and -2.14 (inactive)
Nc1c2c(nc3ccccc13)CCCC2O (centres undefined),luciferase signal,[1],36 AU (inactive)
same,z-score,[2],0.445 (inactive) and 0.48 (inactive)
CN(C)C(=O)Nc1ccc(Cl)c(Cl)c1,luciferase signal,[1],260 AU (active)
COc1cc(N)c(Cl)cc1C(=O)NC1CCN(Cc2ccccc2)CC1,luciferase signal,[1],48 AU (inactive)
O=c1c(O)c(-c2ccc(O)c(O)c2)oc2cc(O)cc(O)c12,luciferase signal,[1],72 AU (inactive)
same,z-score,[2],-0.695 (inactive) and -0.855 (inactive)
same,inhibition,"[3]; at 0.5 µM, stronger effect = higher value",-5.93% (inactive)
same,inhibition,"[3]; measured here: combination with BGB IC20, at 0.005 µM",17%
same,inhibition,"[3]; measured here: combination with BGB IC40, at 0.005 µM",13.5%
same,inhibition,[3]; [18],25.1%
same,inhibition,"[3]; measured here: combination with cisplatin, at 0.5 µM, stronger effect = higher value",-24.2%
same,inhibition,"[3]; measured here: combination with cisplatin, at 5 µM, stronger effect = higher value",20.2%
same,inhibition,"[4]; BGB combo, at 5 µM",-9.66%
same,inhibition,[4]; at 0.5 µM,-7.52% (inactive)
same,inhibition,"[4]; cisplatin combo, at 5 µM",10.5%
same,inhibition,[4]; [19],-21.2%
same,inhibition,[4]; [20],12.4%
same,inhibition,"[4]; single agent, at 5 µM",-15.2%
same,inhibition,"[5]; BGB IC20 combo, at 0.005 µM",14%
same,inhibition,"[5]; BGB IC40 combo, at 0.005 µM",-3.66%
same,inhibition,"[5]; BGB IC40 combo, at 0.05 µM",-21.1%
same,inhibition,[5]; at 0.5 µM,2.09% (inactive)
same,inhibition,"[5]; cisplatin combo, at 0.05 µM",-21.1%
same,inhibition,"[5]; cisplatin combo, at 0.5 µM",-0.46%
same,inhibition,"[5]; cisplatin combo, at 5 µM",-2.17%
same,inhibition,"[5]; measured here: 5 uM single agent, at 5 µM",2.61%
same,inhibition,[6]; at 0.5 µM,-24.6% (inactive)
same,inhibition,[6]; [18],7.65%
same,inhibition,[6]; [21],-39%
same,inhibition,[6]; [22],-2.19%
same,inhibition,[7]; at 0.5 µM,-16.3% (inactive)
same,inhibition,"[7]; measured here: with BGB IC20, at 0.5 µM",-21.8%
same,inhibition,"[7]; measured here: with BGB IC20, at 5 µM",-1.29%
same,inhibition,"[7]; measured here: with cisplatin IC20, at 0.5 µM",-33.8%
same,inhibition,"[7]; measured here: with cisplatin IC20, at 5 µM",-25%
same,inhibition,"[7]; single agent, at 5 µM",-18.2%
same,inhibition,[8]; at 0.5 µM,-28.1% (inactive)
same,inhibition,"[8]; measured here: combination with BGB at IC20, at 0.5 µM",-37.5%
same,inhibition,"[8]; measured here: combination with cisplatin at IC20, at 0.5 µM",-36.5%
same,inhibition,[9]; at 0.5 µM,-8.42% (inactive)
same,inhibition,"[9]; measured here: combo with BGB at IC20, at 0.5 µM",-5.54%
same,inhibition,"[9]; measured here: combo with cisplatin at IC20, at 0.5 µM",-14%
same,inhibition,[10]; at 0.5 µM,-3.55% (inactive)
same,inhibition,"[10]; measured here: inhibition with BGB combination, at 0.05 µM",-4.11%
same,inhibition,"[10]; measured here: inhibition with cisplatin combination, at 0.05 µM",-12.6%
same,inhibition,[11]; at 0.5 µM,0.78% (inactive)
same,inhibition,[11]; [21],12%
same,inhibition,[11]; [22],15.1%
same,inhibition,[12]; at 0.5 µM,0.09% (inactive)
same,inhibition,"[12]; measured here: BGB combination, at 0.5 µM",-0.722%
same,inhibition,"[12]; measured here: BGB combination, at 5 µM",15.2%
same,inhibition,"[12]; measured here: cisplatin combination, at 0.5 µM",-5.24%
same,inhibition,"[12]; measured here: cisplatin combination, at 5 µM",12.3%
same,inhibition,"[13]; BGB combination, concentration series, at 5 µM",2.88%
same,inhibition,[13]; at 0.5 µM,-10.1% (inactive)
same,inhibition,"[13]; cisplatin combination, concentration series, at 5 µM",11.4%
same,inhibition,[14],-9.12% (inactive)
same,inhibition,[14]; measured here: combo with BGB IC20,-6.54%
same,inhibition,[14]; measured here: combo with cisplatin IC20,-19%
same,inhibition,[15]; at 0.5 µM,11.1% (inactive)
same,inhibition,"[15]; cisplatin combination, at 0.5 µM",-4.44%
same,inhibition,"[15]; cisplatin combination, at 5 µM",-18.7%
same,inhibition,"[15]; measured here: BGB IC40 combination 0.05 uM, at 0.05 µM",37.6%
same,inhibition,"[15]; single agent, at 5 µM",-1.38%
same,inhibition,[16]; at 0.5 µM,8.96% (inactive)
same,inhibition,"[16]; cisplatin combo, at 5 µM",-16.5%
same,inhibition,"[16]; measured here: BGB IC40 combination, at 0.05 µM",7.33%
same,inhibition,[16]; [21],6.44%
same,inhibition,"[16]; single agent, at 5 µM",2.31%
same,inhibition,[17]; at 0.5 µM,-39.9% (inactive)
same,inhibition,[17]; [19],-11.9%
same,inhibition,[17]; [20],-53.9%
same,inhibition,"[17]; single agent, at 0.05 µM",57.4%
same,inhibition,"[17]; single agent, at 5 µM",8.34%
O=c1c(-c2ccccc2)c1-c1ccccc1,z-score,[2],-1.44 (inactive)
COc1ccc2[nH]cc(CCNC(C)=O)c2c1,luciferase signal,[1],68 AU (inactive)
same,z-score,[2],0.52 (inactive) and 0.205 (inactive) and 0.655 (inactive)
